“And” between values parts separate entries of the source, which are not always exact repeats. Equal entries are not always repeated. Inconclusive results are not listed. The source made the active and inactive calls. Calls follow the shape of the full dose curve.
The compounds below were run against Bile acid receptor (Homo sapiens) (UniProt Q96RI1) (assay: qHTS assay for small molecule agonists of farnesoid X receptor signaling (AID 588527;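 also: series mostly up to about 77 µM; 0% = vehicle basal and 100% = reference agonist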)). Settings: HEK293T FXR-UAS-bla, beta-lactamase ratio, 16 h; activation: active compounds read high.
Text: NIH Chemical Genomics Center [NCGC] U.S. Environmental Protection Agency [EPA] National Institutes of Environmental Health Sciences [NIEHS] National Toxicology Program [NTP] NCGC Assay Overview The farnesoid-X-receptor (FXR), a nuclear hormone receptor is highly expressed in liver, intestine, kidney and adrenal cortex. Natural ligands of FXR are the bile acids (Cholic acid, Chenodeoxy cholic acid etc). It is an important regulator of diverse metabolic pathways, including the bile acid homeostasis, lipid and glucose metabolisms. FXR regulates the expression of target genes by binding either as a monomer or as a heterodimer with RXR (retinoid X receptor). As FXR regulates a large number of target genes involved in bile acid, lipoprotein and glucose metabolisms, it is a potential pharmacological target for bile acid and lipid disorders. Thus screening environmental chemicals on FXR signaling can be used for the studies focused on metabolic syndrome, hepatic and intestinal toxicity etc.
NCGC Assay Protocol Summary Using a beta-lactamase reporter-gene under control of Farnesoid X receptor (FXR) response element, a cell-based assay [GeneBLAzer FXR-UAS-bla assay developed by Invitrogen] was used to measure FXR ligands signaling. GeneBLAzer FXR-UAS-bla HEK293T cells were used with assay medium containing 10% dialyzed FBS. The assay was performed in clear bottom black Greiner 1536-well plates. Chenodeoxycholic acid and Guggulsterone were used in the screen as agonist and antagonist positive controls respectively. Library compounds were measured for their ability to stimulate the reporter gene activity. Compounds were screened in a titration series in 1536-well format. […] Data was normalized relative to Chenodeoxycholic acid control (100 uM, 100%), and DMSO only wells (basal, 0%). Concentration-response titration points for each compound were fitted to the Hill equation yielding concentrations of half-maximal stimulation (EC50) and maximal response (efficacy) values. qHTS protocol for FXR beta-lactamase assay in agonist mode [Step] [Parameter] [Value] [Description] 1. Reagent; 6 uL; 5000 cells/well 2. Incubation; 37 C for 5-7 hrs 3. Compounds; 23 nL; 0.59 nM to 92 uM 4. Controls (Chenodeoxycholic acid); 23 nL, - One column with dose response, start 200 uM, 1:2 dilutions in duplicates - Final concentrations of 100 uM and 60 uM in two columns 5. Incubation; 37 C for 16 hrs 6. Detection reagent; 1 uL of CCF4-dye 7. Incubation; RT for 2 hrs 8. Detection; Fluorescence; Envision plate reader

Bile acid receptor (Homo sapiens), sequence (Q96RI1 whole entry, looked up): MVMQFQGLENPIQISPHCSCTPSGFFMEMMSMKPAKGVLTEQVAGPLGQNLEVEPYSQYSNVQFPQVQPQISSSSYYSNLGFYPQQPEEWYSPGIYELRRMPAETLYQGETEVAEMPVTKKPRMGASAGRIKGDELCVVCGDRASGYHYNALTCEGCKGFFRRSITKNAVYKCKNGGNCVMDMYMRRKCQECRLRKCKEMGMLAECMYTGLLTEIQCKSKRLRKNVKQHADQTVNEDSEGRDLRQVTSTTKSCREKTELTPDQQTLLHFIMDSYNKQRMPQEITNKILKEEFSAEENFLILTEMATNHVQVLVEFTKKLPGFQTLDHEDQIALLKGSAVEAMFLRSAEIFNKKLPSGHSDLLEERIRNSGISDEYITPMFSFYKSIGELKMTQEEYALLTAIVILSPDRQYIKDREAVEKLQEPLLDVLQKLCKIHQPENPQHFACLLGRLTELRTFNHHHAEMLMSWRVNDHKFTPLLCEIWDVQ

| Compound | activation |
| --- | --- |
| Cc1c(N)cccc1Cl | -0.769% (inactive) |
| Clc1ccccn1 | -2.48% (inactive) |
| COc1nn(C(=O)NS(=O)(=O)c2ccccc2OC(F)(F)F)c(=O)n1C | 1.22% (inactive) |
| Cc1[nH]c(=O)n(C(C)(C)C)c(=O)c1Cl | 0.517% (inactive) |
| CCOP(OCC)OCC | -1.35% (inactive) |
| CCCCCCCOC(=O)c1ccccc1C(=O)OCCCCCCC | -0.976% (inactive) |
| CSCCC=O | -2.56% (inactive) |
| CC(=O)Nc1cccc(N)c1 | -3.44% (inactive) |
| CN(C)CCOCCN(C)C | -0.638% (inactive) |
| COC(=O)/C=C(\C)OP(=O)(OC)OC | 7.79% (inactive) |
| CC(Oc1cc(Cl)c(Cl)cc1Cl)C(=O)O (stereo not given) | -3.32% (inactive) |
| O=C(O)C(c1ccc(Cl)cc1)c1ccc(Cl)cc1 | -2.74% (inactive) |
| OB(O)O | 1.87% (inactive) and 2.1% (inactive) |
| C=CC(=O)OCCCC | -3.45% (inactive) |
| O=c1[nH]c(=O)c2[nH]cnc2[nH]1 | -9.18% (inactive) |
| Clc1ccc([C@]2(Cn3cncn3)C[C@@H](Br)CO2)c(Cl)c1 | -2.66% (inactive) and -2.04% (inactive) |
| C=C(C)C(=O)OCCCCCCCCCCCCCCCC | -3.87% (inactive) |
| CCC[CH2][Sn]([Cl])([CH2]CCC)[CH2]CCC | 7.19% (inactive) |
| COC(=O)c1ccccc1S(=O)(=O)NC(=O)N(C)c1nc(C)nc(OC)n1 | 1.44% (inactive) |
| Cc1ccc(Cl)cc1N | -2.98% (inactive) |

| Compound | activation |
| --- | --- |
| CCCCCCc1ccc(-c2ccc(C#N)cc2)cc1 | -1.9% (inactive) |
| O=C1C=C2C(=CCOC2O)O1 (stereo not given) | -4.19% (inactive) |
| O=C1C=CC(=O)c2ccccc21 | -2.25% (inactive) |
| CCC1CO1 (stereo not given) | -1.53% (inactive) |
| Clc1ccc([C@@]2(Cn3cncn3)C[C@H](Br)CO2)c(Cl)c1 | -2.3% (inactive) |
| O=C1OC(=O)c2ccccc21 | 1.95% (inactive) |
| COCc1cnc(C2=NC(C)(C(C)C)C(=O)N2)c(C(=O)O)c1 (stereo not given) | -0.497% (inactive) |
| COP(=S)(OC)Oc1nc(Cl)c(Cl)cc1Cl | 0.351% (inactive) |
| CC(C)Cc1nccs1 | -0.154% (inactive) |
| Cc1ccc(Cl)cc1 | -1.75% (inactive) |
| CCCOC(=O)c1cc(O)c(O)c(O)c1 | -0.748% (inactive) |
| C#CCN1CC(=O)N(COC(=O)[C@@H]2[C@@H](C=C(C)C)C2(C)C)C1=O | 5.41% (inactive) |
| Cc1ccc(C(=O)c2ccccc2)cc1 | -0.352% (inactive) |
| CC(C)O.CC(C)O.CC(C)O.CC(C)O.[Ti] | -5.62% (inactive) |
| Cc1ccc([N+](=O)[O-])cc1N | -0.807% (inactive) and -1.04% (inactive) |
| O=S(c1ccc(Cl)cc1)c1cc(Cl)c(Cl)cc1Cl (stereo not given) | 0.155% (inactive) |
| CCCCCCCCCCCCCCCO | -2.39% (inactive) |
| O=P(O)(O)O | 0.993% (inactive) |
| O=S(=O)(c1ccc(Cl)cc1)c1cc(Cl)c(Cl)cc1Cl | 3.42% (inactive) |
| CCCCOC(=O)c1ccccc1C(=O)O | -1.61% (inactive) |

From PubChem BioAssay (NCATS)
